Results filed as inconclusive are left out. The source made the active and inactive calls. The calls were made as follows: active = hit-call score of the fitted dose curve at least 0.9, where 1 is the maximum; inconclusive = response in the unintended direction; inactive = score below 0.9.
What was measured:
[1] = target: human Protein Tyrosine Phosphatase Receptor Type M (PTPRM), PTPRM (gene 5797) (UniProt P28827); assay: NVS_ENZ_hPTPRM: NovaScreen (NVS) Enzymatic Assay for human Protein Tyrosine Phosphatase Receptor Type M (PTPRM) (AID 2283215)
human Protein Tyrosine Phosphatase Receptor Type M (PTPRM), PTPRM (gene 5797), sequence (P28827 whole entry, looked up): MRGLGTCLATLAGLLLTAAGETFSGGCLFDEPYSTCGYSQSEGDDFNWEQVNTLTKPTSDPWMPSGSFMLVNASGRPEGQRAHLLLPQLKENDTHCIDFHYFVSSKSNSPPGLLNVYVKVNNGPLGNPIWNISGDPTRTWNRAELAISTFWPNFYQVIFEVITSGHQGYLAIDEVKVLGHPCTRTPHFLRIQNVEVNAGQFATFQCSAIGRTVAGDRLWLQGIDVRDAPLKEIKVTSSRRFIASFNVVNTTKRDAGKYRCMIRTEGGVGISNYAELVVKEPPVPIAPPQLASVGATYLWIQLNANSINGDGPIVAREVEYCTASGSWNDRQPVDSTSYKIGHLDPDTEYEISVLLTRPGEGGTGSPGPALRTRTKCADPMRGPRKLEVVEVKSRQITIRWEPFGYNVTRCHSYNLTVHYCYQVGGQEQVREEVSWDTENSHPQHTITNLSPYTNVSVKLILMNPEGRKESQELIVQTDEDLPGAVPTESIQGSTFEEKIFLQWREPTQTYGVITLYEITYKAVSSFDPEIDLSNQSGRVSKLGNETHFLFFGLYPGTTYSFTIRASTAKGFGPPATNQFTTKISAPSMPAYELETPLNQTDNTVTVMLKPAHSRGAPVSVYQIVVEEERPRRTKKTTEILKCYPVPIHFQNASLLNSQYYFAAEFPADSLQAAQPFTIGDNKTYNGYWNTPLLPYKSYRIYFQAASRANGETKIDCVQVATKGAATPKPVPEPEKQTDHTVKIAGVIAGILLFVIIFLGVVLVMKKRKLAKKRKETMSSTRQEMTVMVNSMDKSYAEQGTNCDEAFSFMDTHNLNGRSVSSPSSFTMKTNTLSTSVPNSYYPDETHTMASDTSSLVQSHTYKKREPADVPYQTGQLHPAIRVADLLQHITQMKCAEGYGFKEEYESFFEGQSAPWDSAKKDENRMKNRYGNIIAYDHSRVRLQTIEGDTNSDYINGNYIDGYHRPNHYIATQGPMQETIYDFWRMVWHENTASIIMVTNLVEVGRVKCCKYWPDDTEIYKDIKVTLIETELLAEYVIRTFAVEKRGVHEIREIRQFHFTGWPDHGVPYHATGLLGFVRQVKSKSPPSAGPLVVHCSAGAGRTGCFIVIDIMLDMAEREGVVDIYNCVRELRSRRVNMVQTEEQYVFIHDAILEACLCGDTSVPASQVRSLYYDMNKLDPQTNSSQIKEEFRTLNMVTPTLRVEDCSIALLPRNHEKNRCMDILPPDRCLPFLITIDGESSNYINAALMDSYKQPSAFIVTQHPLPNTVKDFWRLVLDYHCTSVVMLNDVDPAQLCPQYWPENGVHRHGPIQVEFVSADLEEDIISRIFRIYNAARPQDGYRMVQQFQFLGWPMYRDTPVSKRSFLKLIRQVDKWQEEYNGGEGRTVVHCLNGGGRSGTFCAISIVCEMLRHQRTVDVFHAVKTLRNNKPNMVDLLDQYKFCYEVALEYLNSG
Procedure, shortened: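 Read-out is fluorescence after electrophoretic separation of substrate and product, taken 1.33 h post-dosing with recombinant enzyme. Compounds screened at 25 uM in duplicate, then concentration series for actives; activity as signal loss relative to DMSO.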

[2] = target: rabbit Imidazoline 2 Central (I2C), CKB (gene 100009085) (UniProt P00567); assay: NVS_ENZ_rabI2C: NovaScreen (NVS) Enzymatic Assay for rabbit Imidazoline 2 Central (I2C) (AID 2283228)
rabbit Imidazoline 2 Central (I2C), CKB (gene 100009085), sequence (P00567 whole entry, looked up): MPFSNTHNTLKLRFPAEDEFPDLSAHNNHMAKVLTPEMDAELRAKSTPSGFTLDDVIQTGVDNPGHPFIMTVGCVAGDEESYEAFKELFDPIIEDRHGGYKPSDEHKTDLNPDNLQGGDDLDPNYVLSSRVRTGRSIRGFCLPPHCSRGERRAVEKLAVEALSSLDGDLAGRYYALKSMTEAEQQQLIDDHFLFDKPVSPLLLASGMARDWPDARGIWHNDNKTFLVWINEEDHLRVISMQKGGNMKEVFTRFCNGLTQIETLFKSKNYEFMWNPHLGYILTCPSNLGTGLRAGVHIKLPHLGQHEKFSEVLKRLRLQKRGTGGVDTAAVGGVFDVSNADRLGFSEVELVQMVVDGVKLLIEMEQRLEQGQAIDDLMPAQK
Procedure, shortened: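 Rabbit brain membranes, cell-free; readout by filter-based scintillation counting 1.5 hours after dosing, loss of signal vs DMSO. Initial duplicate test at 25 uM, then concentration-response with 50 uM top concentration.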

[3] = target: human Sirtuin 1 (SIRT1), SIRT1 (gene 23411) (UniProt Q96EB6); assay: NVS_ENZ_hSIRT1: NovaScreen (NVS) Enzymatic Assay for human Sirtuin 1 (SIRT1) (AID 2283219)
Procedure, shortened: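 Cell-free recombinant SIRT1 with a fluorescent substrate; substrate and product separated by electrophoretic mobility shift and read by fluorescence intensity, 1 h after dosing. Primary screen at 25 uM in duplicate; hits re-run in concentration-response up to 50 uM, relative to DMSO.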

[4] = target: human Vascular Endothelial Growth Factor Receptor 2 (VEGFR2), KDR (gene 3791) (UniProt P35968); assay: NVS_ENZ_hVEGFR2: NovaScreen (NVS) Enzymatic Assay for human Vascular Endothelial Growth Factor Receptor 2 (VEGFR2) (AID 2283230)
Procedure, shortened: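 Cell-free recombinant VEGFR2 kinase, fluorescent substrate with electrophoretic mobility-shift separation; read 1 h after dosing. Screened at 25 uM in duplicate, hits to concentration-response up to 50 uM; loss-of-signal versus DMSO.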

[5] = target: human Tropomyosin Receptor Kinase A (TRKA), NTRK1 (gene 4914) (UniProt P04629); assay: NVS_ENZ_hTrkA: NovaScreen (NVS) Enzymatic Assay for human Tropomyosin Receptor Kinase A (TRKA) (AID 2283224)
Protocol: (§1) NVS_ENZ_hTrkA is a biochemical, single-readout assay that uses extracted gene-proteins in a cell-free assay. Measurements were taken 1 hour after chemical dosing in a 384-well plate.NVS_ENZ_hTrkA is one of one assay component(s) measured or calculated from the NVS_ENZ_hTrkA assay. It is designed to make measurements of enzyme activity, a form of enzyme reporter, as detected with fluorescence intensity signals by Fluorescence and electrophoretic mobility shift technology.Data from the assay component NVS_ENZ_hTrkA was analyzed into 1 assay endpoint. This assay endpoint, NVS_ENZ_hTrkA, was analyzed in the positive analysis fitting direction relative to DMSO as the negative control and baseline of activity. Using a type of enzyme reporter, loss-of-signal activity can be used to understand changes in the enzymatic activity as they relate to the gene NTRK1. Furthermore, this assay endpoint can be referred to as a primary readout, because this assay has produced multiple assay endpoints where this one serves a enzymatic activity function. To generalize the intended target to other relatable targets, this assay endpoint is annotated to the kinase intended target family, where the subfamily is receptor tyrosine kinase.
(§2) Binding assays used specific radioligands (tritiated, iodinated) with non-radioactive competitive displacement ligands in agonist or antagonist protocols (as indicated) and various reference compounds and inhibitors to titrate specific binding to receptors and transporters. Most enzyme assays (CYPs, kinases, phosphatases, proteases, HDACs) used recombinant protein and specific substrates (fluorescence mostly, some colorimetric and radioactive) and inhibitors, followed by a biochemical separation of substrate and product. All assays for the biochemical HTS were initially run in duplicate at a single concentration (10 uM for CYP450 assays and 25 uM for all others). Assay-chemical combinations meeting a pre-defined threshold (e.g., 30% inhibition and other criteria defined below) were then run in singleton concentration-response format with maximum concentration of 20 uM for CYPs and 50 uM for all others. Each assay was run with positive and negative controls, and concurrent controls on every plate. The follow-up (secondary) screen tested active chemical-pairs in concentration series, as well as a few additional assays not tested in the primary screen, some selected negative inactives, and several cases re-run in the concentration series for confirmatory purposes.

[6] = target: human Vascular Endothelial Growth Factor Receptor 3 (VEGFR3), FLT4 (gene 2324) (UniProt P35916); assay: NVS_ENZ_hVEGFR3: NovaScreen (NVS) Enzymatic Assay for human Vascular Endothelial Growth Factor Receptor 3 (VEGFR3) (AID 2283229)
human Vascular Endothelial Growth Factor Receptor 3 (VEGFR3), FLT4 (gene 2324), sequence (P35916 whole entry, looked up): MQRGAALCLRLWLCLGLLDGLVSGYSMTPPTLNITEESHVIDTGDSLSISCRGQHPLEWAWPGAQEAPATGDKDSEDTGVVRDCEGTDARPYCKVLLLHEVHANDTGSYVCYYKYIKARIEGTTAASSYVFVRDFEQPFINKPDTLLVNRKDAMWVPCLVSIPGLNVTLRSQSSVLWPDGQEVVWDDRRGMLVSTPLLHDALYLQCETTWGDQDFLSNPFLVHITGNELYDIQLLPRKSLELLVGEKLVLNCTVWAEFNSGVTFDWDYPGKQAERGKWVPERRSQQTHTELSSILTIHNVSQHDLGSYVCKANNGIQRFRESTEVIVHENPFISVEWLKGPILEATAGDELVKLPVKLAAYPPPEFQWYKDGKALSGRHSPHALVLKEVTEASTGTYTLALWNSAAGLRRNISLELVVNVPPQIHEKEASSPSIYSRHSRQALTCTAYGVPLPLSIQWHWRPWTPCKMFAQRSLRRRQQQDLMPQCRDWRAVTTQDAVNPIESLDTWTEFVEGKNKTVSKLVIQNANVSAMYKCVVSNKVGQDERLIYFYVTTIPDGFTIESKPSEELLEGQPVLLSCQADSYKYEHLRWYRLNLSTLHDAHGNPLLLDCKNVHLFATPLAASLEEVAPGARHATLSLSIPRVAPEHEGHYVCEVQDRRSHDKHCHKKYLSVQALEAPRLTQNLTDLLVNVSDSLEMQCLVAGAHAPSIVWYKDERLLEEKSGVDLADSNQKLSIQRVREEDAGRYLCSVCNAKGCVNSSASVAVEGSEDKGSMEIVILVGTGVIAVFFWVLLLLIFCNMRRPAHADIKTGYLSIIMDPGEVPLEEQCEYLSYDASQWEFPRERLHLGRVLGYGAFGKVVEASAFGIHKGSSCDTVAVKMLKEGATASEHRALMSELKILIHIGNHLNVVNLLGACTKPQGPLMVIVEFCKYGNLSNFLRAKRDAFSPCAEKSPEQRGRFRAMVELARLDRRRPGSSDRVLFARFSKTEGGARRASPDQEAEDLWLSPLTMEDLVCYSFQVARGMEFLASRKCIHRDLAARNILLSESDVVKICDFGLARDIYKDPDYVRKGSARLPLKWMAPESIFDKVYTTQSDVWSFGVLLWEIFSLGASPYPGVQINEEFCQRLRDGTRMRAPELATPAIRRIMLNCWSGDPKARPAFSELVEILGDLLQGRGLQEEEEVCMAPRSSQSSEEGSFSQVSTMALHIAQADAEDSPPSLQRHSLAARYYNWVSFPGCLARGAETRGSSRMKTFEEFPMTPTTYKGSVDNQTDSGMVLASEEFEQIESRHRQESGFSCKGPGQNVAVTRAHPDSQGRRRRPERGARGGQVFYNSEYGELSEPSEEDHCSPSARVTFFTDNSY
Procedure, shortened: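 Chemicals first run in duplicate at 25 uM, with actives re-tested in concentration series to a top of 50 uM. Recombinant VEGFR3 activity measured after 1 h via fluorescence with mobility-shift product separation; inhibition fitted relative to DMSO.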

[7] = target: human Sirtuin 3 (SIRT3), SIRT3 (gene 23410) (UniProt Q9NTG7); assay: NVS_ENZ_hSIRT3: NovaScreen (NVS) Enzymatic Assay for human Sirtuin 3 (SIRT3) (AID 2283222)
Procedure, shortened: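 Cell-free enzyme assay with recombinant protein and fluorescent substrate, product separated by electrophoretic mobility shift; read 1 hour after dosing. Screened in duplicate at 25 uM, then singleton concentration-response up to 50 uM; loss of signal versus DMSO.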

[8] = target: human Sirtuin 2 (SIRT2), SIRT2 (gene 22933) (UniProt Q8IXJ6); assay: NVS_ENZ_hSIRT2: NovaScreen (NVS) Enzymatic Assay for human Sirtuin 2 (SIRT2) (AID 2283217)
human Sirtuin 2 (SIRT2), SIRT2 (gene 22933), sequence (Q8IXJ6 whole entry, looked up): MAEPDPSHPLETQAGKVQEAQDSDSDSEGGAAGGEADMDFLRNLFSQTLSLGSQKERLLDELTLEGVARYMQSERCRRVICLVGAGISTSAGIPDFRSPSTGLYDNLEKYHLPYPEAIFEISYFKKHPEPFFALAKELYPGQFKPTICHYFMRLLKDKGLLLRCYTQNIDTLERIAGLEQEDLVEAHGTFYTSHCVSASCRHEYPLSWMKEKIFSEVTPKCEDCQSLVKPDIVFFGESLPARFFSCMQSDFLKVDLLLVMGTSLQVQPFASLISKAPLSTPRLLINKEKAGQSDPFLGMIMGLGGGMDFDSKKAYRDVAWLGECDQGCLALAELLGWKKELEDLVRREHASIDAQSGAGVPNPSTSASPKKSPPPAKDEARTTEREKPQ
Protocol: as §1, with “NVS_ENZ_hSIRT2” for “NVS_ENZ_hTrkA”, “plate.NVS_ENZ_hSIRT2” for “plate.NVS_ENZ_hTrkA”, “NVS_ENZ_hSIRT2,” for “NVS_ENZ_hTrkA,”, “SIRT2.” for “NTRK1.”, “hydrolase” for “kinase”, “protein deacetylase.” for “receptor tyrosine kinase.”
as §2

[9] = target: human SRC Proto-Oncogene, Non-receptor Tyrosine Kinase (SRC), SRC (gene 6714) (UniProt P12931); assay: NVS_ENZ_hSRC: NovaScreen (NVS) Enzymatic Assay for human SRC Proto-Oncogene, Non-receptor Tyrosine Kinase (SRC) (AID 2283223)
Procedure, shortened: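 Compounds passing 30% inhibition at 25 uM (duplicate) were titrated to a top concentration of 50 uM. Enzyme activity read by fluorescence with mobility-shift substrate/product separation after 1 h; DMSO baseline.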

[10] = target: human Vascular Endothelial Growth Factor Receptor 1 (VEGFR1), FLT1 (gene 2321) (UniProt P17948); assay: NVS_ENZ_hVEGFR1: NovaScreen (NVS) Enzymatic Assay for human Vascular Endothelial Growth Factor Receptor 1 (VEGFR1) (AID 2283226)
human Vascular Endothelial Growth Factor Receptor 1 (VEGFR1), FLT1 (gene 2321), sequence (P17948 whole entry, looked up): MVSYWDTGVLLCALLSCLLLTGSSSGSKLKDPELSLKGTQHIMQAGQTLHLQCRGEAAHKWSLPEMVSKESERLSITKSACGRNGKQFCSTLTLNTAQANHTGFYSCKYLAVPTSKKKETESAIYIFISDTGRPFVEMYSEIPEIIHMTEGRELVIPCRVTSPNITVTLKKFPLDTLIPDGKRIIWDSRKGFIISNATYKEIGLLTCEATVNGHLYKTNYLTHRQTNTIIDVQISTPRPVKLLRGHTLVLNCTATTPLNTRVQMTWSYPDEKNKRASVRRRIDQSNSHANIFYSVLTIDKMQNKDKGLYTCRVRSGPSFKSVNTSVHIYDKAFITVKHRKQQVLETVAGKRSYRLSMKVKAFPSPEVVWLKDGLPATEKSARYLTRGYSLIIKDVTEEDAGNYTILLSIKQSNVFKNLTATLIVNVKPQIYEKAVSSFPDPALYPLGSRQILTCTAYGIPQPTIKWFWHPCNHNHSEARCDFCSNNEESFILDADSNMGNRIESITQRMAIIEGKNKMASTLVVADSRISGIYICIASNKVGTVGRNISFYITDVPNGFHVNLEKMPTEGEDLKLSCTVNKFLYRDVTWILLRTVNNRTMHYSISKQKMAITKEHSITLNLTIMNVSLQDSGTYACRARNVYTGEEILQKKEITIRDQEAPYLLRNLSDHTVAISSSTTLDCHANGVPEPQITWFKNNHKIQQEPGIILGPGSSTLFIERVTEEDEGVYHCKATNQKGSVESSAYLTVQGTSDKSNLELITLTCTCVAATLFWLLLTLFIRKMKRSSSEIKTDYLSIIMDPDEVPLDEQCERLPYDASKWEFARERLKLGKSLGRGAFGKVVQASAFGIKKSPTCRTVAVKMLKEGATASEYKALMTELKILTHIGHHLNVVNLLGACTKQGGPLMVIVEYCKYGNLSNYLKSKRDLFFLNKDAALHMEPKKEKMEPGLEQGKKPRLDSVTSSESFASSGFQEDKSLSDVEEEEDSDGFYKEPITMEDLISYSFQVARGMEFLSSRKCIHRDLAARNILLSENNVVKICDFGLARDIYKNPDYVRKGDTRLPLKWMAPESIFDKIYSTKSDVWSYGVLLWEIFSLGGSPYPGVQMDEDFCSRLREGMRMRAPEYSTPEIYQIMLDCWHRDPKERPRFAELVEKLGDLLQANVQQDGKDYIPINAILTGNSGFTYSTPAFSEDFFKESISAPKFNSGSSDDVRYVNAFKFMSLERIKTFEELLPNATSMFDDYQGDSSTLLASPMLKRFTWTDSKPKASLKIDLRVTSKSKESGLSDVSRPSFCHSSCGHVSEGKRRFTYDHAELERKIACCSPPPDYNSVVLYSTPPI
Procedure, shortened: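 Kinase activity of recombinant human VEGFR1 was read by fluorescence after electrophoretic separation of product from substrate, 1 h post-dosing; initial duplicate single-point testing at 25 uM, followed by concentration-series follow-up, with DMSO as baseline.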

SMILES: CCOc1ccc2[nH]cc(C(=O)NCc3ccccc3)c(=O)c2n1
- outcome [1]: inactive

SMILES: NC(=O)N(O)[C@@H]1COc2cc(OCc3ccccc3)ccc21
- AC50 [2]: 19.9 µM (active)

SMILES: CCc1cccc(CC)c1N
- outcome [3]: inactive

SMILES: O=C(O)c1cccc(C[C@@H]2COc3ccc(OCc4nc5cc(F)ccc5s4)cc3[C@@H]2O)c1
- outcome [2]: inactive

SMILES: CCCCCCCCCCCCCCO
- outcome [4]: inactive

SMILES: c1ccc(C(O[C@@H]2CCCN(CCc3ccc4c(c3)OCO4)C2)c2ccccc2)cc1
- AC50 [2]: 4.09 µM (active)

SMILES: CCN(CC)C(=S)SSC(=S)N(CC)CC
- outcome [3]: inactive
- outcome [5]: inactive
- outcome [6]: inactive
- outcome [4]: inactive

SMILES: NNC(=O)c1ccncc1
- outcome [3]: inactive

SMILES: Cn1cc[nH]c1=S
- outcome [3]: inactive
- outcome [7]: inactive

SMILES: c1ccc2ncccc2c1
- outcome [1]: inactive
- AC50 [2]: 6.6 µM (active)

SMILES: NC(N)=O
- outcome [3]: inactive

SMILES: COc1cc(C(C)C)c2c(c1)S(=O)(=O)N(COc1cc(=O)n3cccc(OCCN4CCCCC4)c3n1)C2=O
- outcome [2]: inactive

SMILES: Cc1ncc([C@@H](CCCCCCc2ccc3c(n2)NCCC3)CC(=O)O)cn1
- outcome [1]: inactive
- outcome [8]: inactive
- outcome [3]: inactive
- outcome [7]: inactive
- outcome [6]: inactive
- outcome [4]: inactive

SMILES: Cn1c(=O)c2[nH]cnc2n(C)c1=O
- outcome [9]: inactive

SMILES: O=c1[nH]cnc2c1ncn2[C@H]1CC[C@@H](CO)O1
- outcome [1]: inactive
- outcome [3]: inactive
- outcome [9]: inactive
- outcome [5]: inactive
- outcome [6]: inactive

SMILES: COCc1nnc(-c2ccc[n+]([O-])c2)n1-c1c(Cl)c(Cl)cc2[nH]c(=O)c(=O)[nH]c12
- outcome [8]: inactive
- outcome [3]: inactive

SMILES: CCCCCCOC(=O)CC(CC(=O)OCCCCCC)(OC(=O)CCC)C(=O)OCCCCCC
- outcome [3]: inactive

SMILES: CCCCCCCC/C=C\CCCCCCCC(=O)OC[C@@H](O)[C@H]1OC[C@H](O)[C@H]1O
- outcome [8]: inactive
- outcome [3]: inactive
- outcome [9]: inactive
- outcome [10]: inactive
- outcome [6]: inactive
- AC50 [4]: 40.7 µM (active)

SMILES: C=CCc1cc(S(=O)(=O)c2ccc(O)c(CC=C)c2)ccc1O
- AC50 [4]: 21.2 µM (active)

SMILES: OCCNCCO
- outcome [4]: inactive

SMILES: CCCCC(CC)C(=O)OCCOCCOCCOC(=O)C(CC)CCCC (centres undefined)
- outcome [2]: inactive
- outcome [6]: inactive

SMILES: Cc1nc(-c2ccccn2)ncc1C(=O)Nn1cc(C)c2cc(F)ccc21
- outcome [1]: inactive
- outcome [8]: inactive
- outcome [5]: inactive
- outcome [10]: inactive
- outcome [4]: inactive

SMILES: CC(C)C(=O)Nc1ccc([N+](=O)[O-])c(C(F)(F)F)c1
- outcome [2]: inactive

SMILES: NC(=O)N1c2ccccc2C=Cc2ccccc21
- outcome [1]: inactive

SMILES: OCCOCCOCCO
- outcome [6]: inactive

SMILES: Cc1nccn1-c1ccc(Sc2cccc(C3(C(N)=O)CCOCC3)c2)cc1
- AC50 [2]: 9.43 µM (active)

SMILES: O=C(O)c1ccc2c(c1)nc(C(=O)NC1CCN(C3CC3)CC1)n2Cc1cc(-c2ccc(Cl)s2)on1
- outcome [1]: inactive
- outcome [8]: inactive
- outcome [9]: inactive

SMILES: Cc1ccc(S(=O)(=O)NC(=O)NN2CCCCCC2)cc1
- outcome [4]: inactive

SMILES: CCCCCCCCN(C)C
- outcome [2]: inactive

SMILES: CC[C@H](C)C(=O)O[C@H]1C[C@H](O)C=C2C=C[C@H](C)[C@H](CC[C@@H](O)C[C@@H](O)CC(=O)O)[C@H]21
- outcome [6]: inactive
- outcome [4]: inactive

SMILES: O=C(NO)C1(NS(=O)(=O)c2ccc(Oc3ccc(F)cc3)cc2)CCOCC1
- outcome [10]: inactive
- outcome [6]: inactive

SMILES: CC(C)c1nnc2ccc(-c3ocnc3-c3cc(F)ccc3F)cn12
- outcome [3]: inactive
- outcome [7]: inactive

SMILES: CCCC(CCC)C(=O)O
- outcome [8]: inactive
- outcome [3]: inactive
- outcome [7]: inactive
- outcome [9]: inactive
- outcome [5]: inactive
- outcome [6]: inactive

SMILES: CC(=O)c1ccccc1
- outcome [3]: inactive

Reference: PubChem BioAssay (EPA / NIEHS)
